From PubChem BioAssay (EPA / NIEHS) come the findings set out here.

Usually AC50 stands for the midpoint of the concentration-response curve, whichever way the signal moves.

Activity calls are given as the source filed them. Rule for the calls: active = hit-call score of the fitted dose curve at least 0.9, where 1 is the maximum; inactive = score below 0.9.

Read-out in the experiment: Interferon-gamma inducible Protein 10 (IP10), CXCL10 (gene 3627)
Kind of experiment: BSK_hDFCGF_IP10: BioMAP Diversity Plus: hDFCGF Assay for Interferon-gamma inducible Protein 10 (IP10) Biomarker Activity (AID 2283053). The settings on record: primary human foreskin fibroblasts; actives raise or lower the signal. The protocol:
BSK_hDFCGF is a cell-based, multiplexed-readout assay that uses foreskin fibroblast, a human skin primary cell, with measurements taken at 24 hours after chemical dosing in a 96-well plate.BSK_hDFCGF_IP10 is an assay component measured in the BSK_hDFCGF assay. It measures IP-10 antibody related to regulation of gene expression using ELISA technology.Data from the assay component BSK_hDFCGF_IP10 was analyzed into 1 assay endpoint. This assay endpoint, BSK_hDFCGF_IP10, was analyzed with bidirectional fitting relative to DMSO as the negative control and baseline of activity. Using a type of binding reporter, gain or loss-of-signal activity can be used to understand changes in the signaling as they relate to the gene CXCL10. Furthermore, this assay endpoint can be referred to as a primary readout, because this assay has produced multiple assay endpoints where this one serves a signaling function. To generalize the intended target to other relatable targets, this assay endpoint is annotated to the cytokine intended target family, where the subfamily is chemotactic factor.
The levels of cell surface (or secreted, indicated by the prefix "s") biomarker endpoints were measured by ELISA. Overt cytotoxicity to cells in confluent adherent cultures (all systems other than the BT system) was assessed by measuring total protein levels using sulforhodamine B (SRB) staining in parallel cultures at the time of biomarker measurements, indicated as SRB endpoints. For proliferation assays for adherent cell types, individual cell types are cultured at sub-confluence and relative cell numbers quantified by SRB staining at time points optimized for each system (48 h: 3C and CASM3C systems; 72 h: BT and HDF3CGF systems; 96 h: SAg system). SRB was performed by staining cells with 0.1% SRB after fixation with 10% TCA and reading wells at 560 nm.Viability and proliferation of PBMC (T cells) was quantified by Alamar Blue reduction for the SAg and BT systems. For PBMC viability (referred to as PBMC Cytotoxicity within the assay endpoint names), cells were plated (75,000/well in a 96-well plate) and then chemical samples added for 1 h before addition of activators, SEB and TSST-1 (20 ng/mL final concentration each). Cells were incubated for 90 h. Then, Alamar Blue (20 uL/well) (Invitrogen, Cat DAL1100) was added for 6 h, and the plates were read with a fluorescence microplate reader at 546/580 nm (excitation/emission). For PBMC proliferation, cells were plated and activated as above but incubated for only 16 h prior to addition of Alamar Blue. Plates were read after 6 h.
With `c1ccc2n[nH]nc2c1`, the outcome was inactive.
As to `Clc1cc(Cl)c2c(c1)N=C1CCCCCN1C2`, the outcome was inactive.
Same read-out and setting: with `CCCC(=O)OCCC(C)C` the entry was “inactive”.
Same read-out and setting: with `Cc1ccc(C(C)C)cc1` the entry was “inactive”.
Take `Cc1cc(F)ccc1-c1cc(N2CC[C@@H](O)[C@H]2CO)ncc1N(C)C(=O)C(C)(C)c1cc(C(F)(F)F)cc(C(F)(F)F)c1`: the AC50 is 14.9 µM (active).
Take `CCCOC(=O)c1cc(O)c(O)c(O)c1`: the AC50 is 20 µM (active).
`CC1=CC(=O)/C(=C(/C)O)C(=O)O1`: the result was inactive.
The same measure, in the same setting: the entry for `O=C(O)Cn1c(=O)n(Cc2ccc(Br)cc2F)c(=O)c2ccc(Cl)cc21` is “inactive”; for `O=C(OCCCCCCOC(=O)c1ccccc1)c1ccccc1` it is “inactive”; for `O=C1O[C@H]([C@@H](O)CO)C(O)=C1O` it is “inactive”.
With `CCOC(=O)O[C@H](C)OC(=O)c1ccc2c(c1)cc(C(=O)NC1CCN(C(C)C)CC1)n2Cc1cc(-c2ccc(Cl)s2)on1`, the half-maximal activity concentration (AC50) is 4.62 µM (active).
Take `Oc1ccccc1`: the result was inactive.
Regarding `CN1C(=O)N(c2ccccc2Br)Cc2cnc(Nc3ccc4c(c3)OCC(CO)O4)nc21` (stereo not given), the AC50 was 21.3 µM (active).
In the case of `CCCCOC(=O)CC(CC(=O)OCCCC)(OC(C)=O)C(=O)OCCCC`, the result was inactive.
As for `COc1ccc2cc(S(=O)(=O)N[C@H](CC(=O)N[C@H](Cc3ccc(CN4[C@H](C)CCC[C@@H]4C)cc3)C(=O)N(C)C(C)C)c3ccc4c(c3)OCO4)ccc2c1`, the AC50 was 30.4 µM (active).
Turning to `Cc1occc1C(=O)Nc1ccc(C(=O)N2CCC(F)(F)/C(=C\C(=O)N3CCC(N4CCCCC4)CC3)c3ccccc32)cc1`, the outcome was inactive.
With `O=c1c(-c2ccc(O)cc2)coc2cc(O)cc(O)c12`, the AC50 is 20 µM (active).
Take `CN1C(=O)CC[C@H]1c1cccnc1`: the outcome was inactive.
Still for that read-out and setting: the entry for `C[C@]12CC[C@@H]3c4ccc(O)cc4CC[C@H]3[C@@H]1CC[C@H]2O` is “inactive”.
On to `O=C1CCC(C2CCCCC2)CC1`, for which the AC50 was 33.1 µM (active).
Consider `C[C@]12CC[C@@H]3c4ccc(O)cc4CC[C@H]3[C@@H]1CCC2=O`, for which the result was inactive.
Take `NC(=O)c1nc(-c2cccc(-c3cc(F)ccc3OCC(F)(F)C(F)(F)F)c2)n[nH]1`: the AC50 is 35 µM (active).
Take `CC1(C)NC(=O)N(c2ccc([N+](=O)[O-])c(C(F)(F)F)c2)C1=O`: the outcome was inactive.
Take `CN(C[C@@H](CC[N+]12CCC(C3CCCCC3)(CC1)CC2)c1ccc(Cl)c(Cl)c1)C(=O)c1cc(C(F)(F)F)cc(C(F)(F)F)c1`: the AC50 is 6.46 µM (active).
Take `CCN(Cc1cccnc1)C(=O)c1cccc(Cl)c1[C@]1(C)C(=O)N(Cc2ccc(OC)cc2OC)c2ccc(Cl)cc21`: the AC50 was 7.05 µM (active).
With `Cc1cc2c(cc1C(F)(F)F)N(C(=O)Nc1ccc(Oc3cccnc3C)nc1)CC2`, the AC50 is 18.4 µM (active).
In the case of `O=CCCCC=O`, the AC50 was 34.9 µM (active).
On the same count and under the same terms, the figure for `CCCCCCCCOC(=O)c1cc(O)c(O)c(O)c1` is 12.7 µM (active).
For the compound `O=C(O)Cc1cc(I)c(Oc2ccc(O)c(I)c2)c(I)c1`, the outcome was inactive.
For `CCCCCCCCCCCCO`, the AC50 was 29.3 µM (active).
Turning to `Oc1ccc2ccccc2c1`, the result was inactive.
The same measure, in the same setting: the entry for `CC[C@H](NC(=O)c1cc(F)ccc1NS(=O)(=O)c1cccc2cccnc12)c1ccccc1` is “inactive”; for `O=C(O)c1ccccc1C(=O)OCc1ccccc1` it is “inactive”; for `OC12N=C(c3ccccc3)SC1Cc1cc(Cl)ccc12` (stereo not given) it is “inactive”.
On to `c1ccc(C[n+]2cccc3ccccc32)cc1`, for which the outcome was inactive.
On to `Cc1ncc(CO)c(CO)c1O`, for which the outcome was inactive.
Still for that read-out and setting: the entry for `CCCCCCCCCC(=O)O` is “inactive”.
As to `CC(C)(C)c1cc(/C=C2\SC(N)=NC2=O)cc(C(C)(C)C)c1O`, the AC50 was 25.7 µM (active).
Regarding `CC(C)(O)c1ccc(CNC(=O)c2cccnc2Oc2ccc3nonc3c2)cc1`, the outcome was inactive.
As for `CCCCCc1ccc(N)cc1`, the AC50 is 20 µM (active).
